In PMC7862700, “An all-to-all approach to the identification of sequence-specific readers for epigenetic DNA modifications on cytosine” one finds binding signal data, which are given here for one sequence.

Holding throughout (assay): DAPPL (digital affinity profiling via proximity ligation, sequencing); 10 mM Tris-HCl pH 7.5, 50 mM NaCl, 1 mM DTT, 4% glycerol, room temperature, 30 min; GST-TFs on glutathione beads, 16-mer random dsDNA library, 0.1% formaldehyde crosslink after washing; high values mean tight binding
In one test the target is T1, FEV (Homo sapiens, UniProt Q99581 1-238).
T1 sequence: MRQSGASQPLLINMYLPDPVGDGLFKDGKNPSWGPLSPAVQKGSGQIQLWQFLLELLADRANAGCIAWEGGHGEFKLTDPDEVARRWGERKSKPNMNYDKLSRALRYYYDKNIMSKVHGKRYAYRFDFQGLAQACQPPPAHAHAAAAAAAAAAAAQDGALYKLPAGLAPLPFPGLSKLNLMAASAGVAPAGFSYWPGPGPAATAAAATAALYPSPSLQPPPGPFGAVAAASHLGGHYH
As to conditions: protein: recombinant; tags: N-terminal GST; dsDNA, one strand shown. The method in brief:
(§1)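 In yeast, human transcription factors were expressed with a GST fusion, then pulled down on glutathione beads and given DNA barcodes. Pooled with a tag-only sample, they were exposed to 200 nmole of a 16-mer random double-stranded DNA library (Tris/NaCl/DTT/glycerol buffer, room temperature, 30 min), washed, crosslinked with 0.1% formaldehyde, proximity-ligated using BsaI/T4 ligase for 1 h at 37 °C, PCR-amplified and read on an Illumina NextSeq500. Each hexamer's frequency of reads for a factor, divided by the matching frequency for the tag-only sample, gives the binding signal.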

In a further test the target is ETV5 (Homo sapiens, UniProt P41161 1-510). As to conditions: protein: recombinant; tags: N-terminal GST; dsDNA, one strand shown. The method in brief:
as §1

Another test deals with HSF1 (Homo sapiens, UniProt Q00613 1-529). As to conditions: protein: recombinant; tags: N-terminal GST; chain copies: 3; dsDNA, one strand shown. The method in brief:
as §1

Another test addresses T2, SPIC (Homo sapiens, UniProt Q8N5J4 1-248).
T2 sequence: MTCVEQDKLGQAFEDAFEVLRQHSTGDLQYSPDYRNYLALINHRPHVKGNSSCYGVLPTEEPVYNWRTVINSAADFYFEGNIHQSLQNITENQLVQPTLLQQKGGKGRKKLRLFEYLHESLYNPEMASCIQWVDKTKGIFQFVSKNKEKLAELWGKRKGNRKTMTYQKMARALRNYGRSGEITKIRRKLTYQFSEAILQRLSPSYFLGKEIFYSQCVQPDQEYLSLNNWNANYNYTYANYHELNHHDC
As to conditions: protein: recombinant; tags: N-terminal GST; dsDNA, one strand shown. The gist of the method: as §1

The target of a further test is ELF4 (Homo sapiens, UniProt Q99607 1-663). As to conditions: protein: recombinant; tags: N-terminal GST; dsDNA, one strand shown. The gist of the method:
as §1

The next test deals with T3, ELK4 (Homo sapiens, UniProt P28324-2 1-405).
T3 sequence: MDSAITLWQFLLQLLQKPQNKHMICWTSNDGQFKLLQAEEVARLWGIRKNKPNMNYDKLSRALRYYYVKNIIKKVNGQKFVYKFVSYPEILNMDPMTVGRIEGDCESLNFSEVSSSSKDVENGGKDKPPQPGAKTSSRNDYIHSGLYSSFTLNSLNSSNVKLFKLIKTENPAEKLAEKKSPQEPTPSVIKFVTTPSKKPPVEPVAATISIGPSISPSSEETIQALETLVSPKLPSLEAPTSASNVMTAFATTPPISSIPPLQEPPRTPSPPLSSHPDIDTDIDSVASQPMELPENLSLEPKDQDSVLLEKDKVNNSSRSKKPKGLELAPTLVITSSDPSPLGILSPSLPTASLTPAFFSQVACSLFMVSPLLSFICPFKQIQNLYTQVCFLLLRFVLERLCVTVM
As to conditions: protein: recombinant; tags: N-terminal GST; dsDNA, one strand shown. The gist of the method:
as §1

The target in another test is T4, ETV2 (Homo sapiens, UniProt O00321 1-342).
T4 sequence: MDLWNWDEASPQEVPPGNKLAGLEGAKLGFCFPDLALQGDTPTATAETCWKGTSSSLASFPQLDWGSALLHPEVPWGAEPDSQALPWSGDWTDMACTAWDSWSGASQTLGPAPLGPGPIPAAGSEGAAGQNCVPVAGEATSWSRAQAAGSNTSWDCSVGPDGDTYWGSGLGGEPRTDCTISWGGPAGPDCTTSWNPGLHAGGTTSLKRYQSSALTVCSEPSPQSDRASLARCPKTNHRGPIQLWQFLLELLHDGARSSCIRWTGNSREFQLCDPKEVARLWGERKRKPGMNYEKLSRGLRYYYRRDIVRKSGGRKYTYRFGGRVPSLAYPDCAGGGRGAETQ
Conditions: protein: recombinant; tags: N-terminal GST; dsDNA, one strand shown. The method in brief:
as §1

The target in a further test is T5, ELF3 (Homo sapiens, UniProt P78545 1-371).
T5 sequence: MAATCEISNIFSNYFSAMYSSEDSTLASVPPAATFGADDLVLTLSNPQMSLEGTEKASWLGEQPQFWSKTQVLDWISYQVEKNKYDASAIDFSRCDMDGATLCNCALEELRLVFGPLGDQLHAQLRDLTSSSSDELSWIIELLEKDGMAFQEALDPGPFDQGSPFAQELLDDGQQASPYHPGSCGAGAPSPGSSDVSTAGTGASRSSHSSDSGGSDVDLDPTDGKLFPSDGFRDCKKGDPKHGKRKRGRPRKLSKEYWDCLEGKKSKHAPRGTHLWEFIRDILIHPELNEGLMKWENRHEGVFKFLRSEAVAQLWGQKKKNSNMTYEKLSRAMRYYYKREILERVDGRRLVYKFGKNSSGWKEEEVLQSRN
Conditions: protein: recombinant; tags: N-terminal GST; dsDNA, one strand shown. The method in brief: as §1

Another test concerns the target CRX (Homo sapiens, UniProt O43186 1-299). As to conditions: protein: recombinant; tags: N-terminal GST; dsDNA, one strand shown. The method in brief: as §1
A further test deals with ETV1 (Homo sapiens, UniProt P50549 1-477). As to conditions: protein: recombinant; tags: N-terminal GST; dsDNA, one strand shown. The method in brief:
as §1

A further test deals with T6, ERF (Homo sapiens, UniProt P50548 1-548).
T6 sequence: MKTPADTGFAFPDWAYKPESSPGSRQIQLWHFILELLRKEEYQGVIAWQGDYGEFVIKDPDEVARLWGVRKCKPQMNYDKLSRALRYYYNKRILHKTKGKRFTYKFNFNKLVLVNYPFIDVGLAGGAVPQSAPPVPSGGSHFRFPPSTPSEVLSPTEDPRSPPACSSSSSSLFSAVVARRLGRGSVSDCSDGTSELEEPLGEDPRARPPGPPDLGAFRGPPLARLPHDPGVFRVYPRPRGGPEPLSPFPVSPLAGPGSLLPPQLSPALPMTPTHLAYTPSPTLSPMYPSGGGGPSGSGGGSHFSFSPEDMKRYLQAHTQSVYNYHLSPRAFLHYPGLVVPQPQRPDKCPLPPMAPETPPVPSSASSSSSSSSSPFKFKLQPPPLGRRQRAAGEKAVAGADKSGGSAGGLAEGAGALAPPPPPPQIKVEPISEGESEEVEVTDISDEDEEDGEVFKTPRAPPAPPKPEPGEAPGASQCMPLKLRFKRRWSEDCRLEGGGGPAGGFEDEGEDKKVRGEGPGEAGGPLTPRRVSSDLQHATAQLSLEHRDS
Conditions: protein: recombinant; tags: N-terminal GST; dsDNA, one strand shown. The method in brief: as §1

The target in the next test is T7, ETV3L (Homo sapiens, UniProt Q6ZN32 1-361).
T7 sequence: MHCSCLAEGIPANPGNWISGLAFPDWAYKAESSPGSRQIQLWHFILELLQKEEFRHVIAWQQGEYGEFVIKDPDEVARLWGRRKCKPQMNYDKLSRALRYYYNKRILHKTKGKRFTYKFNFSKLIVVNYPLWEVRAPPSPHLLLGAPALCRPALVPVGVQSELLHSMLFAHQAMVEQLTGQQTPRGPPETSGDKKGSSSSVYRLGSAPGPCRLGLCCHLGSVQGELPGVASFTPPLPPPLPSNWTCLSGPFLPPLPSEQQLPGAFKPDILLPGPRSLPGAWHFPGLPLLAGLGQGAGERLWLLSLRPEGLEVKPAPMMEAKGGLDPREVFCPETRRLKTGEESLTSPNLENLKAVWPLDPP
Conditions: protein: recombinant; tags: N-terminal GST; dsDNA, one strand shown. The gist of the method:
as §1

The target of the next test is T8, ETS2 (Homo sapiens, UniProt P15036 1-469).
T8 sequence: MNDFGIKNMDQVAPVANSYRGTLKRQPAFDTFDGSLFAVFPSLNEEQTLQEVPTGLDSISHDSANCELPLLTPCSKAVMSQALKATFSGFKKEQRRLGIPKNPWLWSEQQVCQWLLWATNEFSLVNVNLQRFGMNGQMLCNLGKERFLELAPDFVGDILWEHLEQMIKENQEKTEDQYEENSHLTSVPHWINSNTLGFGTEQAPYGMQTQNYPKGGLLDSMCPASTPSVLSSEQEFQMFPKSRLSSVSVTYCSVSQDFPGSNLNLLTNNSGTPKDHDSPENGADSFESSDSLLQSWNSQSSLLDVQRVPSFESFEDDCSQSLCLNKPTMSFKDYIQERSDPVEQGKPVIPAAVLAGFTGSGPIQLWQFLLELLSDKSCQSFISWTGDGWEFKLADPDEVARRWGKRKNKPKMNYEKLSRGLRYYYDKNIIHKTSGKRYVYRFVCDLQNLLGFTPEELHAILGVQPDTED
Conditions: protein: recombinant; tags: N-terminal GST; dsDNA, one strand shown. The method in brief:
as §1

The target in a further test is T9, SPDEF (Homo sapiens, UniProt O95238 1-335).
T9 sequence: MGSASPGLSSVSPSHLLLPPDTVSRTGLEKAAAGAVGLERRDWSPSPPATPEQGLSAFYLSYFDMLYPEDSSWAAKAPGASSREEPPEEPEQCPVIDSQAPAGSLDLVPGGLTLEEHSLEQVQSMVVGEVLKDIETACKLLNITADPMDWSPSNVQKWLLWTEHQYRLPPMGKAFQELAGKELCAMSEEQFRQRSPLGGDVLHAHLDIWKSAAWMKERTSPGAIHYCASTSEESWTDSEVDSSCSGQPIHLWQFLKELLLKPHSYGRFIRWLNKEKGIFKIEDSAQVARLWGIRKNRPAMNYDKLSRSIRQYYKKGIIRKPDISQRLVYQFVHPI
As to conditions: protein: recombinant; tags: N-terminal GST; dsDNA, one strand shown. The gist of the method:
as §1

Another test addresses T10, ETV7 (Homo sapiens, UniProt Q9Y603 1-341).
T10 sequence: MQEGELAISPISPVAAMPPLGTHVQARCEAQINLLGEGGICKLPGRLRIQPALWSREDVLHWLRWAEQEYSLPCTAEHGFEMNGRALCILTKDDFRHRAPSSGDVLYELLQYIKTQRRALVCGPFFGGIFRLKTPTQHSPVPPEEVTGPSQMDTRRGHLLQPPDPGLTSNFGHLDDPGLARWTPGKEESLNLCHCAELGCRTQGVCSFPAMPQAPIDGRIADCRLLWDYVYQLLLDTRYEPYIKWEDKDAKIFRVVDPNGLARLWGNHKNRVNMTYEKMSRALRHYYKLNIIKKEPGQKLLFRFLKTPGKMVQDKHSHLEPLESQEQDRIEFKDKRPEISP
As to conditions: protein: recombinant; tags: N-terminal GST; dsDNA, one strand shown. The method in brief:
as §1

A further test deals with T11, ELF5 (Homo sapiens, UniProt Q9UKW6-2 1-255).
T11 sequence: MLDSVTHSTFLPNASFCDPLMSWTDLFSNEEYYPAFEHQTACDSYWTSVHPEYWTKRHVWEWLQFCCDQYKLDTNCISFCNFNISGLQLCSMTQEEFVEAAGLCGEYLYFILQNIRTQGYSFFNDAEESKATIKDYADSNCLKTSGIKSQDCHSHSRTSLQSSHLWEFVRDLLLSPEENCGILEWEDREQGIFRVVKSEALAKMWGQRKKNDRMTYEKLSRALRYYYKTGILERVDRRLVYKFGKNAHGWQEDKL
Conditions: protein: recombinant; tags: N-terminal GST; dsDNA, one strand shown. The method in brief:
as §1

In another test the target is T12, ETV3 (Homo sapiens, UniProt P41162-2 1-143).
T12 sequence: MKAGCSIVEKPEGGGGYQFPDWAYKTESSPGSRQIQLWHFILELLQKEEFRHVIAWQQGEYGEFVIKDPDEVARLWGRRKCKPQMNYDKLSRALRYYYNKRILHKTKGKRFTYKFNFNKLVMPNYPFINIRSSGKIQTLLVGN
As to conditions: protein: recombinant; tags: N-terminal GST; dsDNA, one strand shown. The gist of the method:
as §1

In another test the target is ETV6 (Homo sapiens, UniProt P41212 1-452). Conditions: protein: recombinant; tags: N-terminal GST; dsDNA, one strand shown. The method in brief: as §1
ETV6, sequence (P41212 whole entry): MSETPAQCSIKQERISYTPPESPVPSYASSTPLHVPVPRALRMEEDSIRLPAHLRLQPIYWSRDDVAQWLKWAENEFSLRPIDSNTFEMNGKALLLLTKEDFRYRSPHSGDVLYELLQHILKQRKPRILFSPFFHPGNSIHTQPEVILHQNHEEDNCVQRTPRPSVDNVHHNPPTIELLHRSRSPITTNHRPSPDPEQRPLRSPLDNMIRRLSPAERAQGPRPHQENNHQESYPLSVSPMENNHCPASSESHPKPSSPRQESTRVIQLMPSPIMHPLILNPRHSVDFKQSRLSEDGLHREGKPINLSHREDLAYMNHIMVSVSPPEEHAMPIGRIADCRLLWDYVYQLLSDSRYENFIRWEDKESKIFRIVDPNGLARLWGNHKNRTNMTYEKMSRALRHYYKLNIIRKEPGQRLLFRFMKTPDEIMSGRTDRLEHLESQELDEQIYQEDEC

ELF4, sequence (Q99607 whole entry): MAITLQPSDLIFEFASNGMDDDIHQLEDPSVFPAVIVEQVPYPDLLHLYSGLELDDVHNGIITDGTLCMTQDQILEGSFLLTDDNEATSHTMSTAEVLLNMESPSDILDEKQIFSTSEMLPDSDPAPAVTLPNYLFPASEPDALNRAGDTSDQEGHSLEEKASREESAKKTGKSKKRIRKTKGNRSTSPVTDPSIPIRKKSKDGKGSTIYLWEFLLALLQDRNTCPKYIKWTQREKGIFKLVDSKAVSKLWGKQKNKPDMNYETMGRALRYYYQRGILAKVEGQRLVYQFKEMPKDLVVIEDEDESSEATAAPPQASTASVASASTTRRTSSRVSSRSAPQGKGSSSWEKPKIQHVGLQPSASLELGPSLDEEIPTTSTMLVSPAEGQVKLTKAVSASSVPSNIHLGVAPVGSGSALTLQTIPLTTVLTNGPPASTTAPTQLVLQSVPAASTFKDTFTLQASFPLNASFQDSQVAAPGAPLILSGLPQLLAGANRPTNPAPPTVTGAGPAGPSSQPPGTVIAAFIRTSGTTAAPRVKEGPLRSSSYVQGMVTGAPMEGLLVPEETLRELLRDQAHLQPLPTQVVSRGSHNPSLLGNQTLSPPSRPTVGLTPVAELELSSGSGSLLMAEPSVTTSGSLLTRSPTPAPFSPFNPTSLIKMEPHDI
HSF1, sequence (Q00613 whole entry): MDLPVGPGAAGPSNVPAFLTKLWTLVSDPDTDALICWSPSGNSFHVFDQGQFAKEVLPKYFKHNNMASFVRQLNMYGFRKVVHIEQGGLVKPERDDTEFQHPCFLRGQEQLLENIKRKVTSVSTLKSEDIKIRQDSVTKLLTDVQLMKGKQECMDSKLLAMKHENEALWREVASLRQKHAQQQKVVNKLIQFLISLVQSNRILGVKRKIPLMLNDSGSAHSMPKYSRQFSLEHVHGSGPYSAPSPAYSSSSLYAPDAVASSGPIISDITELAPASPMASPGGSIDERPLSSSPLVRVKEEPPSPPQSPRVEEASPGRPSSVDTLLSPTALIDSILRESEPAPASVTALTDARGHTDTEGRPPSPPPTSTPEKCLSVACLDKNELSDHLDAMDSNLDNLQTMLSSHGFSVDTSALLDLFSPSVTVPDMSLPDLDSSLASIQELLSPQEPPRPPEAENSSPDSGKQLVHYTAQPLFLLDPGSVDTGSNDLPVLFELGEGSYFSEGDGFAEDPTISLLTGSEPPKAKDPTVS
ETV5, sequence (P41161 whole entry): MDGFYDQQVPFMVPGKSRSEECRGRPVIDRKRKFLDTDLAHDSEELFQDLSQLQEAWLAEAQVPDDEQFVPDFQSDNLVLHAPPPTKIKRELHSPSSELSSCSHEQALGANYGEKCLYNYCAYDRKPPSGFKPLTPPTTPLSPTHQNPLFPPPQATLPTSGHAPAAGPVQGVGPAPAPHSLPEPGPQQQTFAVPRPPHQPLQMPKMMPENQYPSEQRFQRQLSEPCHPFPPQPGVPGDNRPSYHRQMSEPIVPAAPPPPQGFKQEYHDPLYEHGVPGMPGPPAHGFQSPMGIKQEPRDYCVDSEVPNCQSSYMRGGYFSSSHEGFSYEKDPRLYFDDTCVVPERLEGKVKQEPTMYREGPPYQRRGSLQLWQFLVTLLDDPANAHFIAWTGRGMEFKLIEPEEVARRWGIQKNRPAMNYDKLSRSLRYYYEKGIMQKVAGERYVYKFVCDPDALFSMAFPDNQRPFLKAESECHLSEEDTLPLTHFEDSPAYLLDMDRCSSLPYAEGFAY
CRX, sequence (O43186 whole entry): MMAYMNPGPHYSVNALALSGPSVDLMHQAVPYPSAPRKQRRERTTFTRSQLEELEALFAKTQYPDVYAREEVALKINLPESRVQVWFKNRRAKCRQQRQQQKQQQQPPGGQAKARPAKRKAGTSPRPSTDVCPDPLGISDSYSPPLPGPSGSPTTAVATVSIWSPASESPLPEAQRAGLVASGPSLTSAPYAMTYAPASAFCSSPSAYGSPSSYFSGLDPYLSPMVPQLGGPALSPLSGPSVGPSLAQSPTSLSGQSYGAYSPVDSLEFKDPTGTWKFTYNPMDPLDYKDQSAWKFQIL
ETV1, sequence (P50549 whole entry): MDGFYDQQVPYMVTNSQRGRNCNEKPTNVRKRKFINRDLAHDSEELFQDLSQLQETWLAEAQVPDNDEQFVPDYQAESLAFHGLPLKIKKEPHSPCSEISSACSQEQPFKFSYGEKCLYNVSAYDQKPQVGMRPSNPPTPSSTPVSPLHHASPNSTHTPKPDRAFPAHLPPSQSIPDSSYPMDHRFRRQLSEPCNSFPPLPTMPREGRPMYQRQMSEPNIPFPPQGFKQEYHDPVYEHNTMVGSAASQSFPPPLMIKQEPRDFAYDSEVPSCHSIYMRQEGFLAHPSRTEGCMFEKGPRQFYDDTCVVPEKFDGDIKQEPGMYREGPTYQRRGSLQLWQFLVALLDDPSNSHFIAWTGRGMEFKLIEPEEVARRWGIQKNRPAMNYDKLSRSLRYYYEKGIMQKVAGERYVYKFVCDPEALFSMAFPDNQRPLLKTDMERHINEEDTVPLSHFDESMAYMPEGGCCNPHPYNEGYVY

Regarding ATTAAA, the binding signal with FEV is 1.1 fold enrichment (6-mer frequency, TF over GST control); with ETV5 it was 1.2 fold enrichment (6-mer frequency, TF over GST control); in the test with HSF1, 1.97 fold enrichment (6-mer frequency, TF over GST control); with SPIC, 1.14 fold enrichment (6-mer frequency, TF over GST control); with ELF4 it was 1.16 fold enrichment (6-mer frequency, TF over GST control); in the test with ELK4, 1.1 fold enrichment (6-mer frequency, TF over GST control). The binding signal is 1.16 fold enrichment (6-mer frequency, TF over GST control) with ETV2; 1.05 fold enrichment (6-mer frequency, TF over GST control) with ELF3; 2.99 fold enrichment (6-mer frequency, TF over GST control) in the test with CRX; 1.18 fold enrichment (6-mer frequency, TF over GST control) in the test with ETV1; 1.3 fold enrichment (6-mer frequency, TF over GST control) in the test with ERF; 1.24 fold enrichment (6-mer frequency, TF over GST control) with ETV3L. Besides, the binding signal was 1.12 fold enrichment (6-mer frequency, TF over GST control) with ETS2; 1.14 fold enrichment (6-mer frequency, TF over GST control) in the test with SPDEF; 1.1 fold enrichment (6-mer frequency, TF over GST control) with ETV7; 1.12 fold enrichment (6-mer frequency, TF over GST control) with ELF5; 1.12 fold enrichment (6-mer frequency, TF over GST control) in the test with ETV3; 1.18 fold enrichment (6-mer frequency, TF over GST control) with ETV6.
